Measurements as given in PubChem BioAssay AID1159580 (chemical genetic matrix, 2015).
Among all 5,500 compounds or so, about 2,000 (36%) were called active. About 18% were inconclusive and are not listed. Rule as the data show it: active = normalized growth mostly below about 0.91 (no sharp cut-off); inconclusive = no clear call, values can overlap the other calls; inactive = mostly above about 0.92. Some of the results follow.

Assay: chemical genetic growth profiling, strain panel (AID 1159580);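 also: tested at 20 µM; growth read once vehicle control cultures reached saturation at 30 °C; 1 = growth at the plate median or of vehicle wells; lower values mean less growth of the strain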
Conditions: growth OD

Measured: normalized growth

N#C/C(=C\c1ccc(O)cc1)C(=O)O
inactive: S. cerevisiae deletion strains, locus YJR075W, strain HOC1, stronger effect = lower value 0.979 | S. cerevisiae deletion strains, locus YKL009W, strain mrt4, stronger effect = lower value 0.963 | S. cerevisiae deletion strains, locus YKL068W, stronger effect = lower value 0.999 | S. cerevisiae deletion strains, locus YKL085W, strain MDH1 (second series), stronger effect = lower value 0.973 | S. cerevisiae deletion strains, locus YKL085W, strain MDH1, stronger effect = lower value 0.973 | S. cerevisiae deletion strains, locus YKL160W, strain elf1, stronger effect = lower value 0.988 | S. cerevisiae deletion strains, locus YKL190W, strain CNB1, stronger effect = lower value 0.992 | S. cerevisiae deletion strains, locus YKR001C, strain vps1, stronger effect = lower value 1.01 | S. cerevisiae deletion strains, locus YKR026C, strain gcn3, stronger effect = lower value 0.97 | S. cerevisiae deletion strains, locus YKR091W, strain srl3, stronger effect = lower value 0.994 | S. cerevisiae deletion strains, locus YLL001W, strain dnm1, stronger effect = lower value 0.994 | S. cerevisiae deletion strains, locus YLL026W, stronger effect = lower value 1.01 | S. cerevisiae deletion strains, locus YLL041C, strain sdh2, stronger effect = lower value 0.995 | S. cerevisiae deletion strains, locus YLR027C, strain aat2, stronger effect = lower value 1.01 | S. cerevisiae deletion strains, locus YLR039C, strain RIC1, stronger effect = lower value 0.981 | S. cerevisiae deletion strains, locus YLR058C, strain SHM2, stronger effect = lower value 0.979 | S. cerevisiae deletion strains, locus YLR102C, strain apc9, stronger effect = lower value 0.988 | S. cerevisiae deletion strains, locus YLR113W, strain HOG1, stronger effect = lower value 1.01 | S. cerevisiae deletion strains, locus YLR221C, strain rsa3, stronger effect = lower value 0.984 | S. cerevisiae deletion strains, locus YLR258W, strain gsy2, stronger effect = lower value 1 | S. cerevisiae deletion strains, locus YLR262C, strain YPT6 (second series), stronger effect = lower value 0.993 | S. cerevisiae deletion strains, locus YLR262C, strain YPT6, stronger effect = lower value 0.97 | S. cerevisiae deletion strains, locus YLR268W, strain sec22, stronger effect = lower value 0.985 | S. cerevisiae deletion strains, locus YLR320W, strain mms22, stronger effect = lower value 1.03 | S. cerevisiae deletion strains, locus YLR330W, strain CHS5, stronger effect = lower value 0.992 | S. cerevisiae deletion strains, locus YLR342W, strain FKS1 (second series), stronger effect = lower value 1.07 | S. cerevisiae deletion strains, locus YLR342W, strain FKS1, stronger effect = lower value 1.01 | S. cerevisiae deletion strains, locus YLR357W, strain rsc2, stronger effect = lower value 0.989 | S. cerevisiae deletion strains, locus YLR370C, strain arc18, stronger effect = lower value 0.995 | S. cerevisiae deletion strains, locus YLR371W, strain rom2, stronger effect = lower value 1.01 | S. cerevisiae deletion strains, locus YLR384C, strain iki3, stronger effect = lower value 1 | S. cerevisiae deletion strains, locus YLR418C, strain cdc73, stronger effect = lower value 0.953 | S. cerevisiae deletion strains, locus YML016C, strain PPZ1, stronger effect = lower value 0.992 | S. cerevisiae deletion strains, locus YML032C, strain rad52, stronger effect = lower value 1.03 | S. cerevisiae deletion strains, locus YML120C, strain ndi1, stronger effect = lower value 0.994 | S. cerevisiae deletion strains, locus YML124C, strain tub3, stronger effect = lower value 0.999 | S. cerevisiae deletion strains, locus YMR058W, strain fet3, stronger effect = lower value 0.988 | S. cerevisiae deletion strains, locus YMR078C, strain ctf18, stronger effect = lower value 0.998 | S. cerevisiae deletion strains, locus YMR125W, strain sto1, stronger effect = lower value 0.96 | S. cerevisiae deletion strains, locus YMR129W, stronger effect = lower value 0.982 | S. cerevisiae deletion strains, locus YMR205C, strain PFK2, stronger effect = lower value 1.04 | S. cerevisiae deletion strains, locus YMR223W, strain ubp8, stronger effect = lower value 1.04 | S. cerevisiae deletion strains, locus YMR231W, strain pep5, stronger effect = lower value 1.01 | S. cerevisiae deletion strains, locus YMR263W, strain SAP30, stronger effect = lower value 0.962 | S. cerevisiae deletion strains, locus YMR307W, strain GAS1, stronger effect = lower value 1.12 | S. cerevisiae deletion strains, locus YNL067W, strain RPL9B, stronger effect = lower value 0.974 | S. cerevisiae deletion strains, locus YNL071W, strain lat1, stronger effect = lower value 0.998 | S. cerevisiae deletion strains, locus YNL128W, strain TEP1, stronger effect = lower value 0.927 | S. cerevisiae deletion strains, locus YNL153C, strain GIM3, stronger effect = lower value 0.953 | S. cerevisiae deletion strains, locus YNL183C, strain NPR1, stronger effect = lower value 0.993 | S. cerevisiae deletion strains, locus YNL209W, strain ssb2, stronger effect = lower value 0.997 | S. cerevisiae deletion strains, locus YNL233W, strain BNI4, stronger effect = lower value 0.997 | S. cerevisiae deletion strains, locus YNL248C, strain rpa49, stronger effect = lower value 0.963 | S. cerevisiae deletion strains, locus YNL250W, strain rad50, stronger effect = lower value 0.968 | S. cerevisiae deletion strains, locus YNL271C, strain bni1, stronger effect = lower value 1.01 | S. cerevisiae deletion strains, locus YNL298W, strain CLA4, stronger effect = lower value 1 | S. cerevisiae deletion strains, locus YNL307C, strain MCK1, stronger effect = lower value 1.03 | S. cerevisiae deletion strains, locus YNL322C, strain KRE1 (second series), stronger effect = lower value 0.996 | S. cerevisiae deletion strains, locus YNL322C, strain KRE1, stronger effect = lower value 0.977 | S. cerevisiae deletion strains, locus YNR049C, strain mso1, stronger effect = lower value 0.996 | S. cerevisiae deletion strains, locus YNR052C, strain pop2, stronger effect = lower value 1 | S. cerevisiae deletion strains, locus YOL006C, strain TOP1, stronger effect = lower value 0.912 | S. cerevisiae deletion strains, locus YOL012C, strain htz1 1.16 | S. cerevisiae deletion strains, locus YOL147C, strain pex11, stronger effect = lower value 0.998 | S. cerevisiae deletion strains, locus YOR001W, strain rrp6, stronger effect = lower value 0.982 | S. cerevisiae deletion strains, locus YOR061W, strain CKA2, stronger effect = lower value 0.954 | S. cerevisiae deletion strains, locus YOR069W, strain VPS5, stronger effect = lower value 0.992 | S. cerevisiae deletion strains, locus YOR070C, strain gyp1, stronger effect = lower value 1 | S. cerevisiae deletion strains, locus YOR080W, strain dia2, stronger effect = lower value 0.996 | S. cerevisiae deletion strains, locus YOR083W, strain WHI5, stronger effect = lower value 0.978 | S. cerevisiae deletion strains, locus YOR106W, strain vam3, stronger effect = lower value 0.997 | S. cerevisiae deletion strains, locus YOR136W, strain idh2, stronger effect = lower value 1 | S. cerevisiae deletion strains, locus YOR144C, strain elg1, stronger effect = lower value 0.993 | S. cerevisiae deletion strains, locus YOR184W, strain ser1, stronger effect = lower value 1.08 | S. cerevisiae deletion strains, locus YOR231W, strain MKK1, stronger effect = lower value 1.04 | S. cerevisiae deletion strains, locus YOR265W, strain rbl2, stronger effect = lower value 1 | S. cerevisiae deletion strains, locus YOR270C, strain vph1, stronger effect = lower value 0.989 | S. cerevisiae deletion strains, locus YOR290C, strain snf2, stronger effect = lower value 0.958 | S. cerevisiae deletion strains, locus YOR316C, strain cot1, stronger effect = lower value 0.985 | S. cerevisiae deletion strains, locus YPL051W, strain arl3, stronger effect = lower value 0.988 | S. cerevisiae deletion strains, locus YPL055C, strain LGE1, stronger effect = lower value 0.908 | S. cerevisiae deletion strains, locus YPL078C, strain atp4, stronger effect = lower value 0.971 | S. cerevisiae deletion strains, locus YPL106C, strain sse1, stronger effect = lower value 1 | S. cerevisiae deletion strains, locus YPL240C, strain hsp82, stronger effect = lower value 0.986 | S. cerevisiae deletion strains, locus YPL241C, strain CIN2, stronger effect = lower value 0.985 | S. cerevisiae deletion strains, locus YPL256C, strain CLN2, stronger effect = lower value 1.09 | S. cerevisiae deletion strains, locus YPR119W, strain clb2, stronger effect = lower value 1 | S. cerevisiae deletion strains, locus YPR141C, strain kar3, stronger effect = lower value 0.977 | S. cerevisiae deletion strains, locus YPR163C, strain tif3, stronger effect = lower value 1.01 | S. cerevisiae deletion strains, locus YPR167C, strain met16, stronger effect = lower value 0.984 | S. cerevisiae deletion strains, strain wtn01, stronger effect = lower value 0.977 | S. cerevisiae strains, strain wild type, stronger effect = lower value 0.983
